These results are taken from PubChem BioAssay (EPA / NIEHS).

Assay [1] concerns the target Nuclear receptor subfamily 1 group I member 3 (Homo sapiens) (UniProt Q14994). Kind of assay: ATG_CAR_TRANS: Attagene TRANS-FACTORIAL HepG2 Assay for human Constitutive Androstane Receptor (CAR) (AID 2282969).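 Note: activators raise reporter mRNA above DMSO so AC50 marks induction.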 Particulars: HepG2 Attagene TRANS-FACTORIAL CAR reporter. An outline of the steps:
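Signal is reporter mRNA induction relative to DMSO, measured 24 h after dosing by RT-PCR with fluorescent primer extension and capillary electrophoresis. Human HepG2 liver cells carried transiently transfected chimeric NR-Gal4/GAL4-UAS reporter constructs.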

Assay [2] is described as follows: ATG_GAL4_TRANS: Attagene TRANS-FACTORIAL HepG2 Assay for GAL4 (Internal Marker) (AID 2282976). Particulars: HepG2 Attagene TRANS GAL4 internal marker reporter. An outline of the steps: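 First, HepG2 cells were transfected with reporter units under GAL4-UAS control. Next, they were treated with chemical for 24 h. Finally, RNA was reverse-transcribed, PCR-amplified, FAM-labelled and resolved by capillary electrophoresis, with induction scored against DMSO.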

Assay [3] addresses Glucocorticoid receptor (Homo sapiens) (UniProt P04150). The assay is described as follows: ATG_GR_TRANS: Attagene TRANS-FACTORIAL HepG2 Assay for human Glucocorticoid Receptor (GR) (AID 2282978).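 Note: activators score as hits since higher reporter transcript over DMSO is fitted.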 Particulars: HepG2 Attagene TRANS GR reporter, mRNA transcription. An outline of the steps:
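HepG2 cells transiently transfected with multiplexed reporter units in which chimeric NR-GAL4 proteins drive GAL4-UAS reporters; 24 h compound exposure. Reporter mRNA measured by RT-PCR, 6-FAM labelling, HpaI digestion and capillary electrophoresis; gain-of-signal fitted versus DMSO.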

In assay [4] the target is human Peroxisome Proliferator-activated Receptor delta (PPARd), PPARD (gene 5467) (UniProt Q03181). The assay is described as follows: ATG_PPARd_TRANS: Attagene TRANS-FACTORIAL HepG2 Assay for human Peroxisome Proliferator-activated Receptor delta (PPARd) (AID 2283002). In a few lines: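 Read-out is induced reporter mRNA, quantified by RT-PCR with fluorescent labelling and capillary electrophoresis after 24 h dosing. Cells are HepG2 transiently carrying multiple GAL4-UAS reporter units driven by exogenous NR-GAL4 chimeras; DMSO serves as baseline.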
Sequence of human Peroxisome Proliferator-activated Receptor delta (PPARd), PPARD (gene 5467) (Q03181 whole entry, looked up, the tested form may be a part): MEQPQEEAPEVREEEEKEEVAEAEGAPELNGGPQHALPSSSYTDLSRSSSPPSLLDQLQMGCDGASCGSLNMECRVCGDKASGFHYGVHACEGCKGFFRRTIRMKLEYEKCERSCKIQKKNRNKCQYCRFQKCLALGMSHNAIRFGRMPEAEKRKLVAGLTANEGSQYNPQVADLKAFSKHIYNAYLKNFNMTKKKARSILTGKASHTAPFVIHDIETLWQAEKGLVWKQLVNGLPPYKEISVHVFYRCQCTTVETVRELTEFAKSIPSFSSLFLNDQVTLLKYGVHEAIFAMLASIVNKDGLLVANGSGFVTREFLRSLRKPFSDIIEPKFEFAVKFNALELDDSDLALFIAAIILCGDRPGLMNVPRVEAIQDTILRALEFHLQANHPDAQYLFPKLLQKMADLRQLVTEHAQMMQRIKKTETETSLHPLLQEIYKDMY

In assay [5] the target is Peroxisome proliferator-activated receptor gamma (Homo sapiens) (UniProt P37231). Kind of assay: ATG_PPARg_TRANS: Attagene TRANS-FACTORIAL HepG2 Assay for human Peroxisome Proliferator-activated Receptor-gamma (PPARg) (AID 2283007). An outline of the steps: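 HepG2 cells transiently transfected with multiplexed GAL4-UAS reporter units and exogenous chimeric NR-Gal4 proteins; reporter mRNA quantified after 24 h compound exposure by RT-PCR, fluorescent labelling, HpaI digestion and capillary electrophoresis; gain-of-signal fitted versus DMSO baseline.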
Sequence of Peroxisome proliferator-activated receptor gamma (Homo sapiens) (P37231 whole entry, looked up, the tested form may be a part): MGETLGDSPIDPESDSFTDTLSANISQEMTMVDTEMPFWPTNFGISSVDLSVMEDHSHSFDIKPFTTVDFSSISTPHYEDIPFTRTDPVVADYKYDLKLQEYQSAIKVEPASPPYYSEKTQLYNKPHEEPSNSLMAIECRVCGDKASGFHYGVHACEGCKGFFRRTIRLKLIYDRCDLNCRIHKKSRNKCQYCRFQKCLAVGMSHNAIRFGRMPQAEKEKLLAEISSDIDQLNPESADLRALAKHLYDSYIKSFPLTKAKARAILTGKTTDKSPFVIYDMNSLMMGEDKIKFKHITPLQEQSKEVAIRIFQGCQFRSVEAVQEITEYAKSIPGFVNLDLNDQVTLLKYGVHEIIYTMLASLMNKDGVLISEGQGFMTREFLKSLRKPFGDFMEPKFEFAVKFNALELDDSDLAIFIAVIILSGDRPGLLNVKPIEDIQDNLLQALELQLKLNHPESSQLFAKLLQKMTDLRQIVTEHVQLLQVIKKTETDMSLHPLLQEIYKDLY

The nature of assay [6]: TOX21_p53_BLA_p2_viability: Viability Assessment in the Tox21 HCT-116 p53 Agonism Beta-lactamase Assay, Phase 2 (AID 2283591).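 Note: compound exposure lasted 16 h at 37 °C; actives lower the ATP signal meaning cytotoxicity.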 In a few lines: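 Cytotoxicity readout: CellTiter-Glo ATP luminescence, 30 min at room temperature, after the beta-lactamase read. Cells were HCT116 exposed 16 h at 37C to compounds pin-transferred at 217-fold dilution from DMSO stocks.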
Assay [7] in a line: TOX21_p53_BLA_p3_viability: Viability Assessment in the Tox21 HCT-116 p53 Agonism Beta-lactamase Assay, Phase 3 (AID 2283593).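 Note: cells exposed to compound for 16 h before reading.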 An outline of the steps: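 Cellular ATP was quantified by CellTiter-Glo luminescence, read after 30 min at room temperature. Beforehand, HCT116 cells (4000/well) received compound 5 h post-seeding, 217-fold diluted from DMSO, then incubated 16 h at 37C.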

Assay [8] can be described thus: TOX21_p53_BLA_p4_viability: Viability Assessment in the Tox21 HCT-116 p53 Agonism Beta-lactamase Assay, Phase 4 (AID 2283597).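 Note: hits lower the luminescence signal meaning cytotoxicity.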 In a few lines: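 Readout: ATP luminescence (CellTiter-Glo), measured 30 min after reagent addition at RT. The reagent followed a 2 h CCF4-AM incubation, and the cells had been exposed to compound for 16 h at 37C.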
Assay [9] can be described thus: CCTE_Harrill_HTTr_Apoptosis_MCF7: CCTE's 6-hour Apoptosis Assessment for the High-Throughput Transcriptomics (HTTr) Platform, in MCF-7 cells cultured in DMEM + 10% fetal bovine serum, Harrill Lab (AID 2284011; active = hit-call score of the fitted dose curve at least 0.9, where 1 is the maximum; inactive = score below 0.9). In a few lines: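 MCF-7 (DMEM + 10% FBS), 384-well; 8-pt dilution series, 6 h chemical exposure; caspase-3/7 activation via CellEvent Caspase 3/7 Green, HCI; bidirectional fit vs DMSO.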

Assay [10] in a line: ATG_M_32_TRANS: Attagene TRANS-FACTORIAL HepG2 Assay for M32 Transcription Factor (Internal Marker) (AID 2282984).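 Note: transcript level of a background control reporter unit measured by RT-PCR and capillary electrophoresis.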 Particulars: HepG2 Attagene TRANS M32 internal marker reporter. In a few lines:
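Internal background reporter in transfected HepG2: after 24 h chemical exposure, RNA reverse-transcribed, reporter cDNA amplified, fluorescently labelled and HpaI-cut, then sized by capillary electrophoresis. Gain of signal fitted against DMSO control.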

Assay [11] addresses Nuclear receptor subfamily 4 group A member 2 (Homo sapiens) (UniProt P43354). Kind of assay: ATG_NURR1_TRANS: Attagene TRANS-FACTORIAL HepG2 Assay for human Nuclear Receptor Related Protein 1 (NURR1) (AID 2282985). Particulars: HepG2 Attagene TRANS reporter, mRNA readout. In a few lines:
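Reporter transcript induction, measured by RT-PCR with fluorescent labelling, HpaI digestion and capillary electrophoresis, after 24 hr dosing of human HepG2 cells transiently expressing an exogenous NR-Gal4 fusion with GAL4-UAS-driven reporters; DMSO as baseline.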

For assay [12], the target named is human Vitamin D Receptor (VDR), VDR (gene 7421) (UniProt P11473). Kind of assay: ATG_VDR_TRANS: Attagene TRANS-FACTORIAL HepG2 Assay for human Vitamin D Receptor (VDR) (AID 2283022). An outline of the steps:
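Steps: transfect HepG2 with GAL4-UAS-driven reporter constructs; dose compounds 24 h; isolate RNA, reverse-transcribe, PCR-amplify with 6-FAM-labelled primer extension and HpaI digestion; quantify fragments by capillary electrophoresis relative to DMSO.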

Assay [13] has as its target Retinoic acid receptor alpha (Homo sapiens) (UniProt P10276). Kind of assay: ATG_DR5_RAR_CIS: Attagene CIS-FACTORIAL HepG2 Assay for human Retinoic Acid Receptor Alpha (RARE), DR5 submotif (AID 2282934; active = hit-call score of the fitted dose curve at least 0.9, where 1 is the maximum; inactive = score below 0.9;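 for AC50: reporter responds to endogenous RAR alpha beta and gamma in HepG2 not RARA alone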). As to conditions: HepG2 Attagene cis-factorial RARE DR5 reporter, mRNA; actives raise or lower the signal. In a few lines:
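Reporter transcripts from a DR5-regulated unit, measured via RT-PCR plus capillary electrophoresis, reflect endogenous RAR activity in transiently transfected human HepG2 liver cells. Exposure lasted 24 h; gain or loss of signal scored against DMSO.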

The target in assay [14] is Oxysterols receptor LXR-beta (Homo sapiens) (UniProt P55055). Kind of assay: ATG_LXRb_TRANS: Attagene TRANS-FACTORIAL HepG2 Assay for human Liver X Receptor beta (LXRb) (AID 2282981). Particulars: HepG2 Attagene TRANS GAL4-LXRb reporter, mRNA. In a few lines:
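After 24 h chemical treatment of transfected HepG2 cells carrying exogenous NR-Gal4 chimeras, reporter mRNA was quantified by fluorescent RT-PCR and capillary electrophoresis; activity taken as increase over DMSO controls.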

Assay [15] deals with human RAR-related Orphan Receptor beta (RORb), RORB (gene 6096) (UniProt Q92753). The assay is described as follows: ATG_RORb_TRANS: Attagene TRANS-FACTORIAL HepG2 Assay for human RAR-related Orphan Receptor beta (RORb) (AID 2283010). In a few lines:
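Transfect HepG2 with multiple GAL4-UAS reporter transcription units; dose chemicals for 24 h; isolate RNA, reverse-transcribe and PCR-amplify reporter sequences; label, digest and resolve fragments by capillary electrophoresis; fit increases relative to DMSO.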

Assay [16] has as its target Bile acid receptor (Homo sapiens) (UniProt Q96RI1). Kind of assay: ATG_IR1_CIS: Attagene CIS-FACTORIAL HepG2 Assay for human Nuclear Receptor Subfamily 1 Group H Member 4 (NR1H4), IR1 submotif (AID 2282946; active = hit-call score of the fitted dose curve at least 0.9, where 1 is the maximum; inactive = score below 0.9). Particulars: IR1 reporter transcription, actives raise or lower the signal. In a few lines:
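HepG2 cells transiently transfected with multiplexed cis-element reporter units read endogenous transcription factor activity. After 24 h compound exposure, reporter mRNA was quantified by RT-PCR, fluorescent labelling, HpaI digestion and capillary electrophoresis; bidirectional fitting versus DMSO baseline.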

Assay [17] can be described thus: ATG_PBREM_CIS: Attagene CIS-FACTORIAL HepG2 Assay for human Phenobarbital-responsive Enhancer Module (PBREM) (AID 2282955; active = hit-call score of the fitted dose curve at least 0.9, where 1 is the maximum; inactive = score below 0.9). As to conditions: HepG2 PBREM cis-reporter, Attagene multiplexed transcription; actives raise or lower the signal. In a few lines:
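HepG2 cells transiently transfected with multiple cis-regulated reporter transcription units; endogenous factor activity at the PBREM element measured as reporter mRNA 24 h after dosing, via RT-PCR and capillary electrophoresis of fluorescent fragments; bidirectional fitting versus DMSO.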

The target of assay [18] is Oxysterols receptor LXR-alpha (Homo sapiens) (UniProt Q13133). The assay is described as follows: ATG_LXRa_TRANS: Attagene TRANS-FACTORIAL HepG2 Assay for human Liver X Receptor alpha (LXRa) (AID 2282980). As to conditions: HepG2 Attagene TRANS reporter, LXRa transactivation. In a few lines: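 Transfect HepG2 with GAL4-UAS multiplex reporter constructs (TRANS format, chimeric receptor-GAL4); treat 24 h; extract RNA, reverse-transcribe, PCR-amplify, FAM-label, HpaI-digest; resolve fragments by capillary electrophoresis. Upward response vs DMSO.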
Sequence of Oxysterols receptor LXR-alpha (Homo sapiens) (Q13133 whole entry, looked up, the tested form may be a part): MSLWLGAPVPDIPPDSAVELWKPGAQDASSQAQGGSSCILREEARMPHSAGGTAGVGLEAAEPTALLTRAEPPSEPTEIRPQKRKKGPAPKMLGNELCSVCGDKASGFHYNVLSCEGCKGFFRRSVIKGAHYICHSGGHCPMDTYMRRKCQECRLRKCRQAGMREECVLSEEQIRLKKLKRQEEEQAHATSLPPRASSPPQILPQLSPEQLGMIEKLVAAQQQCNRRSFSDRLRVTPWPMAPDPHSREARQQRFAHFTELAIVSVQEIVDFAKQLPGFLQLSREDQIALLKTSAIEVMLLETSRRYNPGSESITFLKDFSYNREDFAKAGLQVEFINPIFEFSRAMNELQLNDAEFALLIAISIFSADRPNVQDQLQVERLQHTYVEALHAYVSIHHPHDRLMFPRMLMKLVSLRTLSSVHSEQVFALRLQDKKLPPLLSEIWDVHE

In assay [19] the target is human Peroxisome Proliferator-activated Receptor alpha (PPARa), PPARA (gene 5465) (UniProt Q07869). The assay is described as follows: ATG_PPARa_TRANS: Attagene TRANS-FACTORIAL HepG2 Assay for human Peroxisome Proliferator-activated Receptor alpha (PPARa) (AID 2283001). In a few lines:
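Reporter transcripts quantified by RT-PCR plus capillary electrophoresis after 24 h treatment, fitted upward relative to DMSO. Cells: human HepG2 transiently carrying multiple GAL4-UAS reporter units driven by NR-Gal4 chimeras.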

The target in assay [20] is human Thyroid Receptor alpha (THRa1), THRA (gene 7067) (UniProt P10827). The assay is described as follows: ATG_THRa1_TRANS: Attagene TRANS-FACTORIAL HepG2 Assay for human Thyroid Receptor alpha (THRa1) (AID 2283014). In a few lines: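 Reporter transcript induction, read by capillary electrophoresis of 6-FAM-labelled RT-PCR products, reflects activity of a transfected THRa1-Gal4 fusion in HepG2 liver cells. Cells were dosed for 24 h; activity was fitted in the positive direction against DMSO.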
Sequence of human Thyroid Receptor alpha (THRa1), THRA (gene 7067) (P10827 whole entry, looked up, the tested form may be a part): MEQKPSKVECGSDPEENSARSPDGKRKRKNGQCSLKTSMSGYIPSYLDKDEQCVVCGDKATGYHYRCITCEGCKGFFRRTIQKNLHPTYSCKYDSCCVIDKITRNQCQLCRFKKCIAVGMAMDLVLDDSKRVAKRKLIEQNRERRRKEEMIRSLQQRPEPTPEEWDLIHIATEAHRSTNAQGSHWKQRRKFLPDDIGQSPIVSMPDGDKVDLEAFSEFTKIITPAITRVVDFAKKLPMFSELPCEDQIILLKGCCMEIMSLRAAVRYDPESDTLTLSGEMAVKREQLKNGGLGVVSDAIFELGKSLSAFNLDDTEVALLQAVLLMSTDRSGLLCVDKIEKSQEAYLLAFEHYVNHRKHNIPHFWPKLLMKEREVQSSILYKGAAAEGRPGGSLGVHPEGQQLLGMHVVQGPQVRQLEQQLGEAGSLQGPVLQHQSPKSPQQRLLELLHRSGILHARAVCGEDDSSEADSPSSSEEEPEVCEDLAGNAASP

Records with an inconclusive call do not appear. Activity calls are given as the source filed them. Rule for the calls, unless noted: active = hit-call score of the fitted dose curve at least 0.9, where 1 is the maximum; inconclusive = response in the unintended direction; inactive = score below 0.9.

Sequence of human RAR-related Orphan Receptor beta (RORb), RORB (gene 6096) (Q92753 whole entry, looked up, the tested form may be a part): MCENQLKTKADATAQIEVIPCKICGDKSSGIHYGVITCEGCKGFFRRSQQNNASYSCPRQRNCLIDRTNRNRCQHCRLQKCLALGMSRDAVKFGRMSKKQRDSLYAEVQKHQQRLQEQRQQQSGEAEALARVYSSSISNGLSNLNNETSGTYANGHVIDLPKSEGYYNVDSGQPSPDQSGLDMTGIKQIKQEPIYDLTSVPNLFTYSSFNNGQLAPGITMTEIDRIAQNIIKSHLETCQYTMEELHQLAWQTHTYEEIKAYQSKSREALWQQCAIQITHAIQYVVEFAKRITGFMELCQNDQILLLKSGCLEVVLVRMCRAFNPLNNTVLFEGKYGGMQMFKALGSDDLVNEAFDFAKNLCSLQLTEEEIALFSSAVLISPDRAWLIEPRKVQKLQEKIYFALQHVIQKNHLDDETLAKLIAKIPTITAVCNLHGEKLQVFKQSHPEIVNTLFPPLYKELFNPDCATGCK
Sequence of Nuclear receptor subfamily 4 group A member 2 (Homo sapiens) (P43354 whole entry, looked up, the tested form may be a part): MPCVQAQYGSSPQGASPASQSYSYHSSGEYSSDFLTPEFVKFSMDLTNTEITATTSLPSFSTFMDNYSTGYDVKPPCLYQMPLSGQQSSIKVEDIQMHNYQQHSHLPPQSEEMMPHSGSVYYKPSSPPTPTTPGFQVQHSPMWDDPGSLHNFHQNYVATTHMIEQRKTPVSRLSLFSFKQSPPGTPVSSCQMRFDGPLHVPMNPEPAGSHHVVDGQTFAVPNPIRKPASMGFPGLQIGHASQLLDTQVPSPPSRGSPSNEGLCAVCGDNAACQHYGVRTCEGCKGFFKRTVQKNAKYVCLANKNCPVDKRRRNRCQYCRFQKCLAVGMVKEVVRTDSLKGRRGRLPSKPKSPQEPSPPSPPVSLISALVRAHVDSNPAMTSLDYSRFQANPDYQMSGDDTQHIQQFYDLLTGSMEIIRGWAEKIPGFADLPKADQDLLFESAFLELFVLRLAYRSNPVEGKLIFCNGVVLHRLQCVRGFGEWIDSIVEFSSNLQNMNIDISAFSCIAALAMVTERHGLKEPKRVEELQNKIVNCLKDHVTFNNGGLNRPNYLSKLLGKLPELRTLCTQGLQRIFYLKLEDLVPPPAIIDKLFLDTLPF
Sequence of Nuclear receptor subfamily 1 group I member 3 (Homo sapiens) (Q14994 whole entry, looked up, the tested form may be a part): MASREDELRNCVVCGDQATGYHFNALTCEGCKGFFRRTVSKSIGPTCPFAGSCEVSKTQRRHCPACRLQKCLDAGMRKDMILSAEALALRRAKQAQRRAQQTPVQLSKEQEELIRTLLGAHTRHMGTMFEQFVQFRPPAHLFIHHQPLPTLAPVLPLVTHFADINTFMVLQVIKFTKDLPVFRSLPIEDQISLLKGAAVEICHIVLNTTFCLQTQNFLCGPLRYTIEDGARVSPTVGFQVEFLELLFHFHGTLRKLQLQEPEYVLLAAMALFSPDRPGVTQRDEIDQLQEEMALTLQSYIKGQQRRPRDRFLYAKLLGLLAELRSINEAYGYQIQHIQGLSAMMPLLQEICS
Sequence of human Vitamin D Receptor (VDR), VDR (gene 7421) (P11473 whole entry, looked up, the tested form may be a part): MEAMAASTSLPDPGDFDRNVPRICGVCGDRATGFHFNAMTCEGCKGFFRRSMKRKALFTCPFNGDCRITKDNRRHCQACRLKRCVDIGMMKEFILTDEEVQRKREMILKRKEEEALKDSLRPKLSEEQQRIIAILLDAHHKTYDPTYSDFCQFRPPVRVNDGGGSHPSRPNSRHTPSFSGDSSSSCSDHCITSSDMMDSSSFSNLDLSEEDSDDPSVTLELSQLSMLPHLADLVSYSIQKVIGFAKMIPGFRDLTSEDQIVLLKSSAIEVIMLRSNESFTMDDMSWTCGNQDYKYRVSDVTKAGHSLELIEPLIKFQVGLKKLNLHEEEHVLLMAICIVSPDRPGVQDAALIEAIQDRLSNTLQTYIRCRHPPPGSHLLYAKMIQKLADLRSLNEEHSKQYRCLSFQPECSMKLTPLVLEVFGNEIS
Sequence of Oxysterols receptor LXR-beta (Homo sapiens) (P55055 whole entry, looked up, the tested form may be a part): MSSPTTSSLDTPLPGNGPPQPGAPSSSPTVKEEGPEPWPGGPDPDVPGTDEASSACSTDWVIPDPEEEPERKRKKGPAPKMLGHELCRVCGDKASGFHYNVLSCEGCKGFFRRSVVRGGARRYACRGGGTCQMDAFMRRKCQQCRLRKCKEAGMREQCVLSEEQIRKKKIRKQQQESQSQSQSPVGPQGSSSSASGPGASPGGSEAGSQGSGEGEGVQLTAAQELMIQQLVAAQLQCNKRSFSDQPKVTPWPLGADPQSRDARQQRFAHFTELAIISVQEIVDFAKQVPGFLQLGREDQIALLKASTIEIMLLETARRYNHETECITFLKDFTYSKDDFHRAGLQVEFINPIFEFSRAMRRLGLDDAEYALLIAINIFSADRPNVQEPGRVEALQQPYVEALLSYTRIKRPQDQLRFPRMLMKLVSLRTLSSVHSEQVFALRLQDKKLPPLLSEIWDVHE
Sequence of Glucocorticoid receptor (Homo sapiens) (P04150 whole entry, looked up, the tested form may be a part): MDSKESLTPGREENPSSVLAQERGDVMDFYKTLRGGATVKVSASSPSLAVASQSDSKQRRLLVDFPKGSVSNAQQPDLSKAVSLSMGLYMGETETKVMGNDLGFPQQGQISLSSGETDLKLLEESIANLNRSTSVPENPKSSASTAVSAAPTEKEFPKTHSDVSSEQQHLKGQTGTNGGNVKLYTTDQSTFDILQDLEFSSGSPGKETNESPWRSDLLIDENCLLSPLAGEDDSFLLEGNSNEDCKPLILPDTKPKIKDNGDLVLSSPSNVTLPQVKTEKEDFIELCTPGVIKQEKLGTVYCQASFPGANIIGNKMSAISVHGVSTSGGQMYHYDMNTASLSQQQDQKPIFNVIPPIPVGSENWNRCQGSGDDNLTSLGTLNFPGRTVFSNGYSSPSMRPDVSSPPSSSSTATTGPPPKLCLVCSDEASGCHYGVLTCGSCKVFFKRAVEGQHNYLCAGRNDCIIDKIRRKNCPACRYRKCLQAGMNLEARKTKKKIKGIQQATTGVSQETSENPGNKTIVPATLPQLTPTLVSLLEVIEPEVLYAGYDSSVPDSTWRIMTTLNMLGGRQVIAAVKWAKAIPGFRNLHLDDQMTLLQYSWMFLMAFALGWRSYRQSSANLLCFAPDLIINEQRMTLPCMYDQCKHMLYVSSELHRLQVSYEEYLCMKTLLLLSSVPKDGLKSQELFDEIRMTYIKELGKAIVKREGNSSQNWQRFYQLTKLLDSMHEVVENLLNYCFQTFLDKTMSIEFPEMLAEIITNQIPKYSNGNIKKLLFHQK

Consider `C=CCN(CC=C)C(=O)C(Cl)Cl`, for which the call in assay [1], in assay [2], in [3], in assay [4], in assay [5] and in [6] was inactive. The molecule was called inactive in [7], in assay [8] and in assay [9].
`COc1cc(OC)c(OC)cc1C=O`: the outcome in [2], in assay [10], in assay [11], in assay [5], in assay [12] and in [6] was inactive. The result in [7] and in assay [8] was inactive.
For `O=[N+]([O-])O.O=[N+]([O-])O.[Cd]`, the AC50 in assay [13] is 2.08 µM (active); in [6] it was 59.2 µM (active). Further, the result in assay [2], in [14], in assay [10], in assay [11], in assay [5] and in assay [15] was inactive. Besides, the result in assay [7] and in assay [8] was inactive.
`COCC(=O)N(c1c(C)cccc1C)N1CCOC1=O`: the outcome in assay [16], in assay [17], in assay [1], in [2], in assay [10] and in [4] was inactive. The result in [6] and in [7] was inactive.
Take `COc1cc(OC)nc(Oc2cccc(Oc3nc(OC)cc(OC)n3)c2C(=O)O)n1`: the result in assay [16], in [17], in [1], in assay [2], in assay [18] and in assay [14] was inactive. The call in assay [11], in assay [19], in [4], in assay [5], in assay [15] and in assay [6] was inactive. For the same molecule, the outcome in assay [9] was inactive.
For the molecule `C=CCc1ccc(OC(=O)Cc2ccccc2)c(OC)c1`, the call in assay [13], in [17], in [1], in [3], in assay [18] and in assay [11] was inactive. Also, the call in assay [4], in assay [20], in assay [12] and in assay [6] was inactive. Besides, in assay [5], the AC50 was 19 µM (active).
As for `[Cl-].[Cl-].[Cl-].[Yb+3]`, the molecule was called inactive in assay [2], in [18], in [11], in assay [15], in [20] and in assay [6]. The call in [7] and in assay [8] was inactive.
